Results as given in PubChem BioAssay (NCI).
About 83,000 compounds went through this panel and 20% of them were active in at least one assay; those are over-represented in the sample as a whole.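 Note: values are percent growth. 100 is the growth of untreated cells, values between 100 and 0 indicate rising inhibition; between -100 and 0 indicates cell death.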 Activity calls are given as the source filed them. How the source made its calls: active means growth percent below 10; inactive means the rest.

What was measured:
Experiment in all cases: NCI-60 one-dose screen, 48 h (100 = growth as untreated, 0 = no growth, -100 = all killed)
Details in all cases: 10 µM unless noted
DU-145 prostate = tested on: DU-145 prostate
MALME-3M melanoma = tested on: MALME-3M melanoma
MDA-MB-231 breast = tested on: MDA-MB-231 breast
RXF 393 renal = tested on: RXF 393 renal
SF-268 CNS = tested on: SF-268 CNS
SF-295 CNS = tested on: SF-295 CNS
SF-539 CNS = tested on: SF-539 CNS
UACC-257 melanoma = tested on: UACC-257 melanoma
M14 melanoma = tested on: M14 melanoma

Structure (SMILES): N#Cc1c(NCc2ccccc2)n[nH]c1Nc1ccccc1
- growth (DU-145 prostate): 92.7% (inactive)
- growth (MALME-3M melanoma): 21.9% (inactive)
- growth (MDA-MB-231 breast): 66.3% (inactive)
- growth (RXF 393 renal): 60.7% (inactive)
- growth (SF-268 CNS): 54.8% (inactive)
- growth (SF-295 CNS): 49.5% (inactive)
- growth (SF-539 CNS): 75.9% (inactive)
- growth (UACC-257 melanoma): 50.9% (inactive)
- growth (M14 melanoma): 41.1% (inactive)

Structure (SMILES): Cc1cc(N=C2NC(=O)CS2)n[nH]1
- growth (DU-145 prostate): 119% (inactive)
- growth (MALME-3M melanoma): 94.8% (inactive)
- growth (MDA-MB-231 breast): 104% (inactive)
- growth (RXF 393 renal): 128% (inactive)
- growth (SF-268 CNS): 95.8% (inactive)
- growth (SF-295 CNS): 101% (inactive)
- growth (SF-539 CNS): 97.6% (inactive)
- growth (UACC-257 melanoma): 118% (inactive)
- growth (M14 melanoma): 96.5% (inactive)

Structure (SMILES): COc1ccc(C2=NN(c3ccccc3)C(c3ccc(OCc4ccccc4)c(OC)c3)C2)cc1OC (stereo not drawn)
- growth (DU-145 prostate): 113% (inactive)
- growth (MALME-3M melanoma): 99.1% (inactive)
- growth (MDA-MB-231 breast): 101% (inactive)
- growth (RXF 393 renal): 86.2% (inactive)
- growth (SF-268 CNS): 90% (inactive)
- growth (SF-295 CNS): 91.3% (inactive)
- growth (SF-539 CNS): 98.7% (inactive)
- growth (UACC-257 melanoma): 90.9% (inactive)
- growth (M14 melanoma): 91.2% (inactive)

Structure (SMILES): Cc1cc(C)n(-c2ccc3nnc(-c4ccccc4)n3n2)n1
- growth (DU-145 prostate): 92.2% (inactive)
- growth (MALME-3M melanoma): 108% (inactive)
- growth (MDA-MB-231 breast): 117% (inactive)
- growth (RXF 393 renal): 90.6% (inactive)
- growth (SF-268 CNS): 89.6% (inactive)
- growth (SF-295 CNS): 103% (inactive)
- growth (SF-539 CNS): 102% (inactive)
- growth (UACC-257 melanoma): 135% (inactive)
- growth (M14 melanoma): 129% (inactive)

Structure (SMILES): CN1CCN(c2ccc(C(=O)/C=C/c3cc(C(F)(F)F)cc(C(F)(F)F)c3)cc2)CC1
- growth (DU-145 prostate): -73.9% (active)
- growth (MALME-3M melanoma): -86.5% (active)
- growth (MDA-MB-231 breast): -89.9% (active)
- growth (RXF 393 renal): -86.7% (active)
- growth (SF-268 CNS): -51% (active)
- growth (SF-295 CNS): -86.4% (active)
- growth (SF-539 CNS): -97% (active)
- growth (UACC-257 melanoma): -88.9% (active)
- growth (M14 melanoma): -97.4% (active)

Structure (SMILES): COc1ccc(C(=O)/C=C/c2cc3c(cc2Br)OCO3)cc1S(N)(=O)=O
- growth (DU-145 prostate): -0.788% (active)
- growth (MALME-3M melanoma): 23.8% (inactive)
- growth (MDA-MB-231 breast): 23.7% (inactive)
- growth (RXF 393 renal): -58.2% (active)
- growth (SF-268 CNS): 18.1% (inactive)
- growth (SF-295 CNS): -22.8% (active)
- growth (SF-539 CNS): -89.2% (active)
- growth (UACC-257 melanoma): 63.6% (inactive)
- growth (M14 melanoma): -71.2% (active)

Structure (SMILES): COc1ccc(C(=O)/C=C/c2cccnc2)cc1S(N)(=O)=O
- growth (DU-145 prostate): 22% (inactive)
- growth (MALME-3M melanoma): 77.5% (inactive)
- growth (MDA-MB-231 breast): 60.5% (inactive)
- growth (RXF 393 renal): 54.1% (inactive)
- growth (SF-268 CNS): 44.4% (inactive)
- growth (SF-295 CNS): 38.9% (inactive)
- growth (SF-539 CNS): 3.62% (active)
- growth (UACC-257 melanoma): 72.1% (inactive)
- growth (M14 melanoma): 66.2% (inactive)

Structure (SMILES): COc1ccc(C(=O)/C=C/c2ccccc2Br)cc1S(N)(=O)=O
- growth (DU-145 prostate): -31.7% (active)
- growth (MALME-3M melanoma): 62.3% (inactive)
- growth (MDA-MB-231 breast): -20.8% (active)
- growth (RXF 393 renal): -70% (active)
- growth (SF-268 CNS): 14.2% (inactive)
- growth (SF-295 CNS): -76.6% (active)
- growth (SF-539 CNS): -74.9% (active)
- growth (UACC-257 melanoma): 15.5% (inactive)
- growth (M14 melanoma): -11.7% (active)

Structure (SMILES): O=C(Nc1ccc(C(F)(F)F)cc1)Nc1ccc2oc(=O)ccc2c1
- growth (DU-145 prostate): 27.9% (inactive)
- growth (MALME-3M melanoma): -1.86% (active)
- growth (MDA-MB-231 breast): 14.6% (inactive)
- growth (RXF 393 renal): 56.5% (inactive)
- growth (SF-268 CNS): 50.9% (inactive)
- growth (SF-295 CNS): -7.66% (active)
- growth (SF-539 CNS): 32.2% (inactive)
- growth (UACC-257 melanoma): 0.986% (active)
- growth (M14 melanoma): 16.3% (inactive)

Structure (SMILES): COc1ccc(-c2nnc3ccc(N/N=C/c4ccc(C)cc4)nn23)cc1
- growth (DU-145 prostate): 39.1% (inactive)
- growth (MALME-3M melanoma): 91.3% (inactive)
- growth (MDA-MB-231 breast): 65.4% (inactive)
- growth (RXF 393 renal): 62.2% (inactive)
- growth (SF-268 CNS): 59.1% (inactive)
- growth (SF-295 CNS): 56.9% (inactive)
- growth (SF-539 CNS): 61.3% (inactive)
- growth (UACC-257 melanoma): 106% (inactive)
- growth (M14 melanoma): 83.5% (inactive)

Structure (SMILES): COc1cc(OC)cc(-c2cc3ccc(N(C)C)cc3c(=O)[nH]2)c1
- growth (DU-145 prostate): 21.5% (inactive)
- growth (MALME-3M melanoma): 59.3% (inactive)
- growth (MDA-MB-231 breast): 33.1% (inactive)
- growth (RXF 393 renal): 80.5% (inactive)
- growth (SF-268 CNS): 36.3% (inactive)
- growth (SF-295 CNS): 16.2% (inactive)
- growth (SF-539 CNS): -1.21% (active)
- growth (UACC-257 melanoma): 75.7% (inactive)
- growth (M14 melanoma): 10.7% (inactive)

Structure (SMILES): COc1cc(OC)cc(C(=O)Nc2cccc(-c3cn(-c4ccc(S(N)(=O)=O)cc4)nn3)c2)c1
- growth (DU-145 prostate): 97.2% (inactive)
- growth (MALME-3M melanoma): 79.9% (inactive)
- growth (MDA-MB-231 breast): 67.5% (inactive)
- growth (RXF 393 renal): 57.5% (inactive)
- growth (SF-268 CNS): 50.3% (inactive)
- growth (SF-295 CNS): 63% (inactive)
- growth (SF-539 CNS): 60.3% (inactive)
- growth (UACC-257 melanoma): 101% (inactive)
- growth (M14 melanoma): 91.3% (inactive)
